Measurements published in the supplement of paper PMC3334620.
Whole data set: some 33,000 sequences, median “E-score (-0.5 to 0.5)” near -0.036, cut for the highest 2% near 0.37. The sample as a whole holds a higher share of the highest values than the screen did.

Each sequence was assayed against T1, Yer064c (UniProt P40041) (assay: PBM E-score (8-mer binding enrichment) (E-score (-0.5 to 0.5)); higher = stronger / more preferred TF binding). Conditions: protein concentration: 200 nM; construct: GST-full length.
T1 sequence: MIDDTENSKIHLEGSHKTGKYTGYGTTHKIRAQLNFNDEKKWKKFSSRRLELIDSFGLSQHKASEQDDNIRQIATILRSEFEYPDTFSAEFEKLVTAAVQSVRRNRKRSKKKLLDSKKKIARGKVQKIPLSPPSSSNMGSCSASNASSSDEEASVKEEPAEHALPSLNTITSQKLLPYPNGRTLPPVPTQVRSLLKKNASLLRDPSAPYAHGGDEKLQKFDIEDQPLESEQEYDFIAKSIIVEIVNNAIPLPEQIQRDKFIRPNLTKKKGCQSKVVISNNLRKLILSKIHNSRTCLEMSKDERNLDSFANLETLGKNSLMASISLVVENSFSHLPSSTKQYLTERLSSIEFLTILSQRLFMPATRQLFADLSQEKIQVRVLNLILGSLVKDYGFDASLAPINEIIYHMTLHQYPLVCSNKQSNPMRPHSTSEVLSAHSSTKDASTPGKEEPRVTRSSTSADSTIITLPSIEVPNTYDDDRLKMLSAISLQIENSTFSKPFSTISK
Description: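 Universal 'all 10-mer' protein binding microarrays (Agilent AMADID 015681) probed with GST-tagged S. cerevisiae TFs (full-length or DBD) made by in vitro transcription/translation (PURExpress), about 100-200 nM. Bound TF was detected with fluorescent anti-GST. Each ungapped 8-mer (which stands for itself and its reverse complement) is scored by the PBM enrichment score (E-score), a modified Wilcoxon-Mann-Whitney statistic from -0.5 to +0.5, computed with the Universal PBM Analysis Suite. Scale: above 0.35 generally sequence-specific binding.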

| Sequence | PBM E-score |
| --- | --- |
| CATTAGTA | 0.257 |
| CATGAGAC | 0.322 |
| AGGTGGAC | -0.133 |
| AGAGTCCA | 0.262 |
| CAGAGGGA | -0.199 |
| ATACTCAT | 0.371 |
| AATCAGAG | 0.269 |
| CGGTGCAG | -0.0907 |
| ACGAATCA | 0.404 |
| CAGTCATG | 0.458 |
| AATGCCCT | -0.232 |
| AATGACTA | 0.487 |
| ACTCAACT | 0.337 |
| ACATGACA | 0.155 |
| AACGTAAT | 0.023 |
| AGTCGCTC | 0.382 |
| ACAACTGC | -0.0478 |
| GTAGTCAA | 0.445 |
| GAGAATTA | -0.167 |
| GATGGCTA | 0.359 |
| TGGTAGAA | -0.0551 |
| CACAACTG | -0.113 |
| CTCATACA | 0.184 |

| Sequence | PBM E-score |
| --- | --- |
| ACTCAGCC | 0.335 |
| CTTCTGTA | -0.0492 |
| GATTCAGA | 0.389 |
| CTACTGAC | 0.177 |
| CTAAGTAA | 0.204 |
| ATAGTCCC | 0.148 |
| CACTCACC | 0.207 |
| CAATCATA | 0.371 |
| AAGAGTCC | 0.303 |
| AGTCCTAT | 0.306 |
| ACCCTATG | 0.155 |
| CTGTCATA | 0.0424 |
| CCTAGTCG | 0.263 |
| AGAAGTCA | 0.43 |
| CCTGAGGC | -0.16 |
| GTAGAAAC | -0.119 |
| TGCGGTAA | 0.0977 |
| GAGCACGC | -0.163 |
| CAATAGTC | 0.409 |
| AAAAGGAT | -0.0899 |
| GATGAATA | 0.176 |
| ATGCGGCG | -0.174 |
| CCACAAAG | -0.0168 |

| Sequence | PBM E-score |
| --- | --- |
| AATCAAGG | 0.245 |
| GACTCAGA | 0.458 |
| AGACATAT | 0.137 |
| CTGACTGA | 0.395 |
| AAATGAGC | 0.058 |
| CTTTAATC | 0.29 |
| GACTAGGA | 0.376 |
| CGGGAATC | 0.0615 |
| CGTGCGTC | -0.13 |
| CGCACAAG | 0.0388 |
| ATGATTGG | 0.286 |
| CGATGTAC | -0.0701 |
| CCCGCATA | -0.019 |
| AATCCTCG | -0.0311 |
| ACGCTGTA | -0.00895 |
| ACATACAC | 0.0835 |
| AGTACACA | 0.239 |
| CCGGCTTA | -0.221 |
| CATAGCAA | -0.0521 |
| CATGAGCC | 0.247 |
| AGACTCCG | 0.367 |
| ACTACGAT | 0.233 |
| GAGAGTCA | 0.481 |

| Sequence | PBM E-score |
| --- | --- |
| ACGACTGC | 0.19 |
| ACTGAGTC | 0.477 |
| ATGACGTA | 0.0562 |
| GGACCTAC | -0.132 |
| CCTAATCA | 0.376 |
| TACTCATA | 0.343 |
| AGAGAGTA | 0.121 |
| AAGGGATG | -0.176 |
| CACTCACA | 0.0403 |
| GAATGCCA | -0.127 |
| CACTATAA | -0.0109 |
| CATCATGG | 0.0236 |
| CGTTAGTC | 0.45 |
| GAGTCAAC | 0.474 |
| TATGAATA | 0.0885 |
| GACTAAGA | 0.444 |
| CACTCATC | 0.258 |
| GAACAGCA | -0.175 |
| TCCACAAA | 0.0257 |
| CGTTAGAC | -0.00028 |
